High-throughput results deposited in PubChem BioAssay by National Center for Advancing Translational Sciences (NCATS).
Sampled rows, rich in hits. Any-hit rate of the full collection: about 4.5%.
HTT-AS promoter – activators of huntingtin-antisense promoter activity; HEK293 HTT-AS promoter firefly luciferase reporter, 24 h; response scale: percent change from vehicle, -100% = no light; Potency, µM (titrated, usually from 57.5 µM), hits mostly activators; AID 1508624; 0.24% of 48,000 active; further: nearly all actives have a fitted effect of over 55% in size
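Luminescence was read after Dual-Glo reagent and a 10 min room-temperature incubation. Values were normalized to vehicle (0% activity) and zero RLU (-100% activity). Reporter HEK293 cells had been exposed to compounds (up to 57.5 uM final) for 24 h.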
OvCa metastasis – blocks SKOV3ip1 adhesion and invasion in omental model; 0.1% of 46,000 active; SKOV3ip1-GFP adhesion/invasion on 3D omental model, fluorescence; Potency, µM (highest dose often 45.8 µM), most hits filed as inhibitors; AID 1963576; further: nearly all actives have a fitted effect of over 65% in size
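qHTS, 4-pt dose (0.36-46 umol/L); SKOV3ip1-GFP, 1,200 cells/well, no FBS; primary omental fibroblast/mesothelial co-culture 48 h pre-grown; 2 h RT + 16 h 37 C; PBS wash, 4% PFA; GFP count 488/509 nm.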
GPR32 ag – activates human resolvin D1 receptor GPR32 | activation, % at 76.9 µM | CHO-K1 GPR32 beta-arrestin PathHunter luminescence, 90 min; zero percent set by DMSO-only wells | AID 1346428 | O75388 | 2.5% of 48,000 active;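 active means activation of at least 60% and not above a set upper limit, about 1 call in 100 departs from these limits; inconclusive means activation of 40% to 60%, or above that upper limit; inactive means activation under 40%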
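Cells are plated overnight, treated with compounds in DMSO for 90 minutes at 37 °C, and developed with PathHunter detection reagent for 1 hour before luminescence is read; signal reflects beta-arrestin binding to GPR32 in engineered CHO-K1 cells.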
NTMT1 inh – blocks human N-terminal methyltransferase 1 activity; NTMT1 MTase-Glo SAH luminescence, purified enzyme; Potency, µM (series often up to 114 µM), actives largely listed as inhibitors; 2.5% of 59,000 active; AID 1645870; further: nearly all actives have a fitted effect of over 65% in size
Target sequence (Q9BV86 whole entry, looked up): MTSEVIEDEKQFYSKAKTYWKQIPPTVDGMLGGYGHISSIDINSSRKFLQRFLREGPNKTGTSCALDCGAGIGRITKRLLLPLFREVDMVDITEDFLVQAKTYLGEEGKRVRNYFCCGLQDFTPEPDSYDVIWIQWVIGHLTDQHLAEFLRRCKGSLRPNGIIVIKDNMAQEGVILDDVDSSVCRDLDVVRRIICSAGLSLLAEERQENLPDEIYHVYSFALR
HTT prom inh – HTT promoter inhibition; HEK293 HTT promoter firefly luciferase reporter, 24 h; Potency, µM (top dose mostly 57.5 µM), actives largely listed as inhibitors; 0.93% of 48,000 active; further: nearly all actives have a fitted effect of over 50% in size
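HEK293 luciferase promoter-reporter cells (2,500/well) plated 24 h, then compounds added at up to 57.5 uM final for 24 h at 37 °C. Firefly luminescence by Dual-Glo, normalized to vehicle (0%) and zero RLU (-100%).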
Numbers stand for hits; ! = not confirmed by another sample. Unless noted, the call rests on the fitted dose curve; in most records, active means well fitted curve in the direction sought with a large enough effect; inconclusive means small, poorly fitted or top-dose-only effect, or another doubt; inactive means no such curve, though single readings can be large; an effect the other way counts as inactive or inconclusive.

Screening COc1cccc(NC(=O)Cn2c(=O)n(Cc3ccco3)c(=O)c3cc(OC)c(OC)cc32)c1 returned HTT-AS promoter inactive, OvCa metastasis inactive, GPR32 ag 74.0, NTMT1 inh inactive and HTT prom inh inactive.
For COc1ccc(NCc2cccn2-c2nnc(N3CCCCC3)s2)cc1OC the results were HTT-AS promoter inactive, OvCa metastasis inactive, GPR32 ag 84, NTMT1 inh inactive and HTT prom inh 7.9µM.
For CC(C)CCCCC(=O)N[C@@H](CO)C(=O)N[C@@H](CC(C)C)C(=O)[C@@]1(CO)CO1 the results were NTMT1 inh inactive.
Screening O=S(=O)(NCc1ccccc1)c1ccc2[nH]c3c(c2c1)CCCCC3 returned HTT-AS promoter inactive, OvCa metastasis inactive, GPR32 ag inactive, NTMT1 inh inactive and HTT prom inh inconclusive.
`COc1ccccc1CCNC(=O)C(=O)NCC(c1cccnc1)N1CCN(c2ccccc2)CC1` (stereo not given) gave HTT-AS promoter inactive, OvCa metastasis inactive, GPR32 ag inactive, NTMT1 inh inactive and HTT prom inh 13µM.
Screening CNCc1ccccc1 returned HTT-AS promoter inactive, GPR32 ag inactive, NTMT1 inh 56µM and HTT prom inh inactive.
CN(C)CCCN1c2ccccc2Sc2ccc(Cl)cc21 was read as HTT-AS promoter inactive, GPR32 ag 63.0!, NTMT1 inh inconclusive and HTT prom inh inconclusive.
Screening COc1ccc(NC(=O)Cn2nnc(C(=O)NCCc3ccccc3)c2N)cc1 returned HTT-AS promoter inactive, OvCa metastasis inactive, GPR32 ag inactive, NTMT1 inh inactive and HTT prom inh inactive.
For Cc1cccc(-c2nc3cc(NC(=O)COc4ccccc4F)ccc3o2)c1 the results were HTT-AS promoter inconclusive, OvCa metastasis inactive, GPR32 ag inactive, NTMT1 inh inactive and HTT prom inh inactive.
For CCN1CCN(Cc2ccc(-c3cc4c(N[C@H](C)c5ccccc5)ncnc4[nH]3)cc2)CC1 the results were HTT-AS promoter inactive, OvCa metastasis inactive, NTMT1 inh 22µM and HTT prom inh inconclusive.
Screening O=C(Nc1ccc(OC(F)(F)F)cc1)c1nc2ccccc2nc1N1CCCCC1 returned HTT-AS promoter inactive, OvCa metastasis inactive, GPR32 ag inactive, NTMT1 inh inconclusive and HTT prom inh inactive.
Screening O=C(Nc1cccc(Nc2cc(Nc3cccc(C(F)(F)F)c3)ncn2)c1)C1CC1 returned NTMT1 inh 10µM.
`CCOc1ccc(NC(=O)c2cc3c(=O)n4cccc(C)c4nc3s2)cc1` gave HTT-AS promoter inactive, OvCa metastasis inactive, GPR32 ag inactive, NTMT1 inh inactive and HTT prom inh inactive.
Screening CN(C)c1ccc2cc(C(=O)N[C@@H](CCCN=C(N)CCl)C(=O)NCc3ccccc3)ccc2c1 returned HTT-AS promoter inactive, OvCa metastasis inconclusive, NTMT1 inh 5.6µM and HTT prom inh inactive.
Screening Cc1cc(C)nc(-n2nc(C)c3c2N(Cc2ccccc2C)C(=O)CC3c2ccc(Cl)cc2)n1 (stereo not given) returned HTT-AS promoter inactive, OvCa metastasis inactive, GPR32 ag inactive, NTMT1 inh inactive and HTT prom inh inactive.
`O=C(CSc1cn(CCNC(=O)c2ccccc2F)c2ccccc12)Nc1ccc(F)cc1` gave HTT-AS promoter inactive, OvCa metastasis inactive, GPR32 ag 91, NTMT1 inh inactive and HTT prom inh inactive.
For COc1ccc(CNC(=O)c2sc3nc[nH]c(=O)c3c2C)cc1 the results were HTT-AS promoter inactive, OvCa metastasis inactive, GPR32 ag inactive, NTMT1 inh inactive and HTT prom inh inactive.
Screening COc1ccc(NC(=O)Cn2c(=O)n(Cc3ccccc3)c(=O)c3oc4ccccc4c32)cc1Cl returned HTT-AS promoter inactive, OvCa metastasis inactive, GPR32 ag inactive, NTMT1 inh inactive and HTT prom inh inactive.
For N#C/C(=C\c1ccc(O)c(O)c1)C(=O)Nc1ccccc1 the results were GPR32 ag inactive.
Cc1ccc(C)c(Oc2nc3c(c(=O)n(C)c(=O)n3C)n2Cc2ccccc2)c1 was read as HTT-AS promoter inconclusive, OvCa metastasis inactive, GPR32 ag inactive, NTMT1 inh inactive and HTT prom inh inactive.
